Screening data from PubChem.
This is a sample that favours compounds with a hit; in the whole collection about 2.6% have one here.
PABP1 MLLE inh = inhibitors of PABP1 MLLE–PAM2 peptide binding, primary screen, biochemical, fluorescence polarization, FITC-PAM2, GST-MLLE; inhibition, % at 20 µM; actives 0.36% (n = 360,000); Polyadenylate-binding protein 1 (Homo sapiens), P11940; in the data active means inhibition above about 35%, passing the limit was not always enough;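 further: plate controls were DMSO wells with GST-MLLE for no effect and wells lacking GST-MLLE protein for full effect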
Target sequence (P11940 whole entry, looked up): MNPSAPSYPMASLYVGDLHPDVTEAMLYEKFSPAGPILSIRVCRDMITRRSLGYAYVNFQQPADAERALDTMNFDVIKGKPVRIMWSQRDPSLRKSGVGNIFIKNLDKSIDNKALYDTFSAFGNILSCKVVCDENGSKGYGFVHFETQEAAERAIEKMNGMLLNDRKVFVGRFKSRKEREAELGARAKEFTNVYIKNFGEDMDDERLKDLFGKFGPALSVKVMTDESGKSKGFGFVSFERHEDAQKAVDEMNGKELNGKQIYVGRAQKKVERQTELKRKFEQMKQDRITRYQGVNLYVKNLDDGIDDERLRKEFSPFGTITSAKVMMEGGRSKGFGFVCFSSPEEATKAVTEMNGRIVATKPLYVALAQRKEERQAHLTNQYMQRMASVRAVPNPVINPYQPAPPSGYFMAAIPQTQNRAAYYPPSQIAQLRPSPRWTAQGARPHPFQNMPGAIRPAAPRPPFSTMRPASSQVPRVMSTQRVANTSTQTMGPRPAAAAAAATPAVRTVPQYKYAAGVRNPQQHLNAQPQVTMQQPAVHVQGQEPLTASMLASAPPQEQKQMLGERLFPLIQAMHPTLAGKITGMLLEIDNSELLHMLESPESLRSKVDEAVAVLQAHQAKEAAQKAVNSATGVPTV
PABP FP inh = PABP poly(A) RNA binding inhibitors, primary screen, biochemical, fluorescence polarization, uHTS; inhibition, % at 35 µM; actives 1% (n = 290,000); AID 2014, 2009;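 further: calls also rest on retests at 20 µM and on dose response follow-up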
PHOSPHO1 inh = PubChem AID 1565 | recombinant PHOSPHO1, absorbance phosphatase assay | actives 1.1% (n = 290,000) | inhibition, % at 13.3 µM | Phosphoethanolamine/phosphocholine phosphatase (Homo sapiens), Q8TCT1; in the data active means inhibition above about 60%
eIF4H inh = human eIF4H binding inhibitors, primary screen, translation initiation inhibitor project, biochemical, uHTS, fluorescence polarization. Eukaryotic translation initiation factor 4H (Homo sapiens), Q15056. eIF4H fluorescence polarization binding assay. AID 2012, 2009. actives 0.94% (n = 290,000). inhibition, % at 35 µM;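 further: calls also rest on retests at 20 µM and on dose response follow-up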
CRFBP-R2 block = antagonists of CRF-BP/CRF-R2 complex, primary screen, cell-based, HEK293, calcium dye fluorescence, uHTS; CRF-induced calcium fluorescence; inhibition, % at 11.8 µM; actives 0.59% (n = 350,000);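 active means inhibition of the ligand-induced calcium signal above about 50% at the single tested concentration, limit read from the data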
* marks the source's active call; other numbers are inactive results; ? = inconclusive; · = not tested or not shown; + = active, no number. Unless noted, how the calls were made is not given here.

SMILES	PABP1 MLLE inh	PABP FP inh	PHOSPHO1 inh	eIF4H inh	CRFBP-R2 block
Cn1c(NCCOc2ccccc2Cl)nc2cc(-c3ccc(F)cc3)sc2c1=O	-11	·	·	·	·
CC(C)NC(=O)CSc1nnc2sc3ccccc3n12	-22	-15	29	-19	13
CCc1nn2c(=O)cc(COc3ccc(/C=C4\C(=N)N5N=C(C)SC5=NC4=O)cc3)nc2s1	-3	+	61*	70*	0
Clc1ccc2nncn2n1	15	-9	28	-4	77*
O=C(Cc1ccccn1)c1ccc(F)cc1	-6	·	·	·	-4
C/C(=N\NC(=O)c1cc(Cl)ccc1O)c1ccc(Br)s1	-9	-3	0	15	52*
O=C(CSc1nnc(Cc2cc(=O)[nH]c(=O)[nH]2)n1-c1ccc(Cl)cc1)NC1CCCC1	31	65*	28	62*	-2
COc1ccccc1NC(=O)c1cc2c(cc1Cl)N1CCCCCC1=NS2(=O)=O	-8	·	·	·	15
COc1cc(O)c2c(c1)COC2=O	-12	?	-2	-8	60*
CC1=CN2C(=NC(=O)CC2(C)C(=O)N(CC(=O)NC2CCCC2)c2ccccc2C)C=C1 (stereo not drawn)	4	-3	-13	-5	54*
COc1cc(-c2nnc(COC(=O)c3ccc([N+](=O)[O-])o3)o2)cc(OC)c1OC	-5	·	·	·	1
OCCN1CCN(C(c2cccs2)c2ccc3cccnc3c2O)CC1 (stereo not drawn)	·	6	105*	30	·
Cc1sc2c3ccsc3ccc2[n+]1C	-34	-3	14	-3	-7
CCN(CC(=O)Nc1ccc(NC(C)=O)cc1)C(=O)c1ccc(=O)[nH]c1	-4	-8	48	-7	-5
Fc1c(F)c(F)c(/C=N/NC(=S)Nc2cccnc2)c(F)c1F	40*	-8	16	-1	2
CC(C)(C)NC(=O)CN(C(=O)CCN1CCCc2ccccc21)C(C)(C)C	54*	-7	11	-16	-11
CCc1ccccc1OCCOc1ccc(C)cc1OC	-10	0	60*	-6	19
NC(=O)c1ccsc1NC(=O)CN1C(=O)NC2(CCCC2)C1=O	-18	·	·	·	-6
O=C(Cn1cc(C(=S)N2CCOCC2)c2ccccc21)N1CCOCC1	13	-13	2	-14	-9
CCC(=O)Nc1ccc(C(=O)CSc2nnc(-c3ccccc3F)n2C2CC2)cc1	7	-4	-6	73*	-23
CCCOC(=O)c1c(NC(=O)C2CCCO2)sc(C(=O)OC)c1C (stereo not drawn)	45*	0	16	0	-13
Cn1cccc1/C=C1\CC(C(C)(C)C)C/C(=C\c2cccn2C)C1=O (stereo not drawn)	-124	60*	41	51*	-119
COc1ccc(NC(=O)NC(C)c2ccc3c(c2)OCO3)c(OC)c1 (stereo not drawn)	-8	-2	24	-7	63*
C=CCOC(=O)C1=C(C)OC(N)=C(C#N)C1c1ccoc1 (stereo not drawn)	-20	88	-17	102*	-33
C=CCNC(=S)Nc1ccccc1-c1nnc2n1CCCCC2	22	4	-1	4	-9
SMILES	PABP1 MLLE inh	PABP FP inh	PHOSPHO1 inh	eIF4H inh	CRFBP-R2 block
Cc1cc(C)n2cc(CSc3nnc(SCc4cn5c(C)cc(C)nc5n4)s3)nc2n1	·	-3	19	-9	·
O=C(Nn1c(O)c(C=C2N=c3ccccc3=N2)sc1=S)c1ccc(Cl)cc1	-77	24	42	23	-2
Oc1c(Br)cc(Br)c(/C=N/n2c(-c3ccccc3)n[nH]c2=S)c1Br	14	66*	-107	44*	31
COc1ccc(OC)c(/C=N/N(C)c2ccccc2)c1	-17	-2	14	-1	-5
COc1ccc(OCC(=O)N2CCN(c3nnc(-c4ccc(C)cc4)c4ccccc34)CC2)cc1	-3	-8	51	-8	13
O=C(N/N=C/c1ccc(OC(=O)c2ccco2)cc1)c1ccncc1	-17	16	48	8	0
Cc1ccc(OCC(=O)N2CCN(c3nnc(-c4ccc(C)cc4)c4ccccc34)CC2)cc1	7	-9	20	-7	68*
CCc1nn2c(=O)cc(COc3ccc(NC(=O)c4ccco4)cc3)nc2s1	3	-4	32	6	-6
C[C@@H]1CN([C@@H](C)CO)C(=O)CCCn2nncc2CO[C@H]1CN(C)C(=O)NC1CCCCC1	-3	·	·	·	1
CC(O)(c1ccc(F)c(F)c1)c1nc(-c2cc(F)cc(F)c2)cs1 (stereo not drawn)	0	·	·	·	·
CC1(C(=O)NCc2ccco2)CCN1C(=O)C1(c2ccccc2)CC1 (stereo not drawn)	3	·	·	·	·
CCN(CC)C(=O)C1=C(C)N(Cc2ccc(C(C)(C)C)cc2)C(=O)C(CC(=O)NCc2ccco2)C1 (stereo not drawn)	1	·	·	·	-8
NC(=O)c1sc2nc(-c3cccs3)ccc2c1N	-6	20	25	46	7
COc1cc(CNC(C)C)ccc1OCC(=O)Nc1cccc2ccccc12	-15	8	61*	-3	-7
CCCCOc1ccc(OC(=O)Nc2cc(Cl)ccc2OC)cc1	0	7	25	-1	81*
O=C(Nc1cc(S(=O)(=O)N2CCCCC2)ccc1O)c1ccccc1NS(=O)(=O)c1ccc(F)c(F)c1	-5	-18	2	-7	81*
COCCNC(=O)C1(C)CCN(Cc2cccc(Oc3ccccc3)c2)C1 (stereo not drawn)	-9	·	·	·	·
COc1ccc(C(=O)Nc2ccc(C(=O)Nc3cccnc3)cc2)cc1	-11	-17	25	-13	25
Cn1cccc1C1Nc2ccccc2NC2=C1C(=O)CC(C)(C)C2 (stereo not drawn)	115	119*	29	125	31
NS(=O)(=O)c1ccc(NC(=S)NC2CCCCCC2)cc1	9	-3	6	4	8
O=C(CSc1nnc(-c2cccnc2)n1Cc1ccco1)c1ccc2ccccc2c1	-13	10	70*	-11	-6
COCCn1c(=N)c(C(=O)NCc2ccco2)cc2c(=O)n3ccccc3nc21	29	79*	-5	113*	5
O=[N+]([O-])c1cc(Cl)ccc1Sc1cccc2cccnc12	3	-11	-6	1	32
O=[N+]([O-])c1cc([N+](=O)[O-])c2oc(-c3ccccc3)c(Br)c2c1O	8	17	36	-1	57*
